Out of some 100,000 compounds screened, about 770 (0.77%) were called active. This is one part of a sample in which actives are shown more often than they occur. No stated cut-off is given here; in the data, active means inhibition above about 50%; inactive means the rest.
These molecules were tested against Gag-Pol polyprotein (Human immunodeficiency virus type 1 group M subtype B (isolate HXB2)) (UniProt P04585) (assay: RNase H inhibition, HIV 1 Gag Pol polyprotein, FRET biochemical assay, screening (AID 372)). Details: HIV-1 RT RNase H, FRET RNA/DNA substrate fluorescence; at 10 µM; stronger effect = higher value.
With `Cc1c(CCNC(=O)c2ccccc2F)c2ccccc2n1Cc1ccccc1` the inhibition was 28% (inactive). In the case of `CCOC(=O)C1=c2s/c(=C\c3ccc(O)c(OCC)c3)c(=O)n2C(N)=C(C#N)C1c1ccc(O)c(OCC)c1` (stereo unspecified), the inhibition is reported as 4% (inactive). With `O=C1C2C3C=CC(CC3)C2C(=O)N1/N=C/c1ccc(I)o1` (stereo unspecified) the inhibition was 3% (inactive). For `Cc1c(-c2ccc(/C=N/N=C3/NC(=O)CS3)o2)ccc([N+](=O)[O-])c1C`, the inhibition was 45% (inactive). In the case of `Cc1cc(C)nc(NS(=O)(=O)c2ccc(NS(=O)(=O)c3ccc4c(c3)C(=O)c3ccccc3-4)cc2)n1`, the inhibition is reported as 15% (inactive). In the case of `N#C/C(=C/c1ccc(Cl)cc1)C(=O)Nc1ccc(Cl)cc1`, the inhibition is reported as 3% (inactive). With `O=C1C=CC(=O)N1c1ccc(-c2cc(-c3ccccc3)nc(-c3ccc(N4C(=O)C=CC4=O)cc3)n2)cc1` the inhibition was 54% (active). `COc1cc(NC(=O)c2ccc(Cl)cc2Cl)ccc1NC(=O)c1cc2ccccc2o1` was tested, and the inhibition was 21% (inactive). With `COc1ccc(C(=O)NC(=S)Nc2cccc(-c3nc4cc(C)ccc4o3)c2)cc1[N+](=O)[O-]` the inhibition was 23% (inactive). In the case of `Clc1ccc(CN2CCN(/N=C/c3ccc(-c4ccccc4)cc3)CC2)cc1`, the inhibition is reported as 8% (inactive). `C=CCc1ccc(OCCOCCOc2ccc(C)cc2I)c(OC)c1` was tested, and the inhibition was 13% (inactive). For `O=C(O)C1CCC(c2ccccc2)CC1` (stereo unspecified), the inhibition was 4% (inactive). For `CCCN1CCC(NCCc2ccc(F)cc2)CC1`, the inhibition was 1% (inactive). With `CCOc1ccc(N2C(=O)NC(=O)/C(=C\c3ccc(Sc4ccccc4)o3)C2=O)cc1` the inhibition was 15% (inactive). For `Cc1ccc(-c2csc(/C(C#N)=C/Nc3cccc(F)c3)n2)cc1`, the inhibition was 4% (inactive). For `COc1ccc(/C=C2/SC(=O)N(CNc3ccc(Br)cc3C)C2=O)cc1`, the inhibition was 7% (inactive). `CCOc1cc(/C=C2\SC(=S)N(C)C2=O)ccc1O` was tested, and the inhibition was 22% (inactive). `O=C1NC(=S)S/C1=C\c1cccc(OS(=O)(=O)c2ccc([N+](=O)[O-])cc2)c1` was tested, and the inhibition was 57% (active). `N#Cc1cnn(-c2ccc3ccccc3c2)c1N` was tested, and the inhibition was 5% (inactive). In the case of `Cc1ccc(NCC(=O)N/N=C\c2ccccc2OCC(=O)O)cc1`, the inhibition is reported as 7% (inactive). For `CC1CCN(C(=O)CN2C(=O)c3cccc4cccc(c34)C2=O)CC1`, the inhibition was 7% (inactive). For `COc1ccc(-c2nc3cc(NC(=S)NC(=O)c4ccccc4C)ccc3o2)cc1Cl`, the inhibition was 56% (active). `CCOc1ccc(N(CC(=O)Nc2cccc(Br)c2)S(C)(=O)=O)cc1` was tested, and the inhibition was 12% (inactive). In the case of `O=C1NC(=S)N(c2ccccc2)C(=O)/C1=C\C=C\c1ccccc1[N+](=O)[O-]`, the inhibition is reported as 16% (inactive). For `O=C(Nc1ccccc1-c1ccccc1)c1ccc2c(c1)C(=O)N(c1ccccc1-c1ccccc1)C2=O`, the inhibition was 17% (inactive). In the case of `O=C(Nc1ccc(Cl)c(-c2nc3ccccc3o2)c1)c1cccc(Br)c1`, the inhibition is reported as 1% (inactive). In the case of `CS(=O)(=O)N(CC(=O)Nc1cccc2ccccc12)c1cccc(Cl)c1`, the inhibition is reported as 10% (inactive). In the case of `COc1ccccc1CNC(=O)c1cccc(N(C)C)c1`, the inhibition is reported as 56% (active). With `Cc1c(Cl)c(=O)oc2cc(OCC(=O)c3ccc(Cl)cc3)ccc12` the inhibition was 50% (active). In the case of `O=C(O)CCCCCCCCCCN1C(=O)/C(=C/c2ccc(Br)cc2)SC1=S`, the inhibition is reported as 25% (inactive). In the case of `CCOC(=O)C1CCN(C(=O)COc2ccc(C)cc2C)CC1`, the inhibition is reported as 4% (inactive). `Cc1ccc(C(=O)CSc2nc(N)c(C#N)c(-c3ccc(O)cc3)c2C#N)cc1` was tested, and the inhibition was 47% (inactive). With `Cc1ccc(-n2nc3cc(C)c(NC(=O)c4cc(Cl)ccc4Cl)cc3n2)cc1` the inhibition was 5% (inactive). `Cc1ccc(C(=O)NC(C(=O)NC(C)(C)C)C23CC4CC(CC(C4)C2)C3)cc1` (stereo unspecified) was tested, and the inhibition was 16% (inactive). `CC1=NN(c2ccc(S(N)(=O)=O)cc2)C(=O)/C1=C\c1ccc(-c2ccc(C)c(Cl)c2)o1` was tested, and the inhibition was 53% (active). With `CC(NC(=O)CSc1ncc(-c2ccccc2)[nH]1)c1ccccc1` (stereo unspecified) the inhibition was 12% (inactive). In the case of `C=CCOC(=O)C1=C(C)N(CC)C(=O)NC1c1ccc(Br)cc1` (stereo unspecified), the inhibition is reported as 4% (inactive). `COc1ccc(-n2cnc(N)c2C(=O)c2cccc([N+](=O)[O-])c2)cc1` was tested, and the inhibition was 1% (inactive). `Cc1cccc(-n2c(O)c(/C=C3\C=CC=N3)c(=O)[nH]c2=S)c1` was tested, and the inhibition was 11% (inactive). With `CCOC(=O)C1=C(C)N=c2s/c(=C\c3cc(Br)c(OC)c(OC)c3)c(=O)n2C1c1ccc(OC)c(OC)c1` (stereo unspecified) the inhibition was 18% (inactive). With `C=CCN1C(=O)/C(=C\c2ccc(-c3ccc([N+](=O)[O-])cc3)o2)C(=O)NC1=S` the inhibition was 10% (inactive). For `COc1cc(/C=C2\SC(=O)N(c3ccccc3)C2=O)ccc1O`, the inhibition was 27% (inactive). `O=C1NC(=O)N(Cc2ccccc2)C(=O)/C1=C/c1ccc(-c2ccc([N+](=O)[O-])cc2)o1` was tested, and the inhibition was 63% (active). `COc1ccc(OC)c(C(=O)N/N=C/c2ccccn2)c1` was tested, and the inhibition was 3% (inactive). In the case of `CCOc1ccccc1NC(=O)CCN1C(=O)/C(=C/c2ccccc2Cl)SC1=S`, the inhibition is reported as 13% (inactive). `CCc1ccc(NC(=O)C(=O)NCCc2ccc(F)cc2)cc1` was tested, and the inhibition was 12% (inactive). In the case of `O=C(N/N=C/c1cccc(Br)c1)C(=O)N1CCCC1`, the inhibition is reported as 15% (inactive). For `CCNC(=O)c1c(O)c2ccccc2n(C)c1=O`, the inhibition was 1% (inactive). For `COc1ccccc1NC(=O)c1c(NC(=O)c2cc([N+](=O)[O-])ccc2Cl)sc2c1CCCC2`, the inhibition was 3% (inactive). For `CCCOc1ccc(/C=C/C(=O)Nc2ccc(S(=O)(=O)Nc3ncccn3)cc2)cc1OC`, the inhibition was 61% (active). `COc1ccccc1-n1c(C=C2C(=O)N(Cc3ccccc3)c3ccccc32)nc2ccccc2c1=O` was tested, and the inhibition was 9% (inactive). In the case of `NNC(=O)COc1ccccc1-c1ccccc1`, the inhibition is reported as 14% (inactive). For `COc1ccc([N+](=O)[O-])cc1NCc1ccccc1F`, the inhibition was 12% (inactive). In the case of `Cc1ccc(NC(=O)c2cccc([N+](=O)[O-])c2)cc1C`, the inhibition is reported as 1% (inactive). With `CCC1CCc2c(sc(NC(=O)c3cc([N+](=O)[O-])ccc3Cl)c2C(N)=O)C1` (stereo unspecified) the inhibition was 14% (inactive). `CCOc1ccc(N2C(=O)/C(=C/c3ccc(OCc4cccc(C(=O)O)c4)cc3)C(=O)NC2=S)cc1` was tested, and the inhibition was 5% (inactive). With `C=C(C)C(C)(C#CCN1CCOCC1)OC(C)=O` (stereo unspecified) the inhibition was 56% (active). With `Cc1coc2cc3oc(=O)cc(C)c3cc12` the inhibition was 7% (inactive). In the case of `COc1ccc(NC(=O)/C(C#N)=C/c2cn(CC(=O)Nc3ccccc3)c3ccccc23)cc1`, the inhibition is reported as 59% (active). In the case of `Cc1ccc(C)n1-c1ccc(OCC(=O)O)cc1`, the inhibition is reported as 54% (active). For `O=C(Nc1ccc2oc(-c3cccc(Cl)c3)nc2c1)c1sc2ccccc2c1Cl`, the inhibition was 20% (inactive). With `Cc1ccc(C(=O)Oc2ccccc2C(=S)N2CCOCC2)cc1` the inhibition was 0% (inactive). With `Cc1cc(Cl)ccc1OC(C)C(=O)N1CCN(c2cccc(Cl)c2)CC1` (stereo unspecified) the inhibition was 10% (inactive). In the case of `CCOCCOC(=O)C1=C(C)NC2=C(C(=O)CCC2)C1c1ccc(CC)cc1` (stereo unspecified), the inhibition is reported as 12% (inactive). With `Cc1csc(N/N=C/c2cccc(OCc3ccccc3)c2)n1` the inhibition was 19% (inactive). With `O=C1NC(=O)N(Cc2ccco2)C(=O)/C1=C\c1cn(Cc2cccc(F)c2)c2ccccc12` the inhibition was 57% (active). `c1ccc(CNc2nc(-c3ccccc3)cc(-c3ccccc3)n2)cc1` was tested, and the inhibition was 15% (inactive). `CCN1C(=O)/C(=C2\SC(=O)N(Cc3ccccc3)C2=O)c2ccccc21` was tested, and the inhibition was 59% (active). In the case of `O=C(Nc1nc2ccccc2n1Cc1ccc(Cl)cc1)c1ccc(Cl)cc1`, the inhibition is reported as 11% (inactive). With `O=c1/c(=C/c2cc([N+](=O)[O-])ccc2OCCCOc2ccccc2)sc2nc3ccccc3n12` the inhibition was 4% (inactive). With `Cc1nnc(NC(=O)Cc2ccc(Br)cc2)s1` the inhibition was 3% (inactive). For `Cc1cccc(N2C(=O)/C(=C/c3cccn3-c3ccccc3)C(=O)NC2=S)c1C`, the inhibition was 30% (inactive). With `Cc1ccc(NC(=O)C(=O)NCc2ccc3c(c2)OCO3)cc1` the inhibition was 4% (inactive). In the case of `CCC(CC)C(=O)Nc1ccc(Cl)cc1Cl`, the inhibition is reported as 13% (inactive). For `O=C(N/N=C/c1cccc(/C=N/NC(=O)c2cccnc2)c1)c1cccnc1`, the inhibition was 0% (inactive). In the case of `CCOc1ccc(-n2sc3c(c2=S)-c2ccc(OC)cc2NC3(C)C)cc1`, the inhibition is reported as 2% (inactive). `Cc1cc(C)c(C=Nc2cc([N+](=O)[O-])ccc2C)c(C)c1` was tested, and the inhibition was 11% (inactive). In the case of `COc1ccc([N+](=O)[O-])cc1N1C(=O)C=CC1=O`, the inhibition is reported as 4% (inactive). `O=C(CSc1nc2ccc([N+](=O)[O-])cc2s1)c1ccc(Cl)cc1` was tested, and the inhibition was 11% (inactive). With `COc1cc(/C=C(\C#N)c2nc3ccccc3s2)cc(OC)c1O` the inhibition was 54% (active). In the case of `O=C(O)c1c[nH]c2ccc(Br)cc2c1=O`, the inhibition is reported as 13% (inactive). For `Cc1cc(-c2ccc(C=C3C(=O)N(C)C(=O)N(C)C3=O)o2)c([N+](=O)[O-])cc1C`, the inhibition was 6% (inactive). In the case of `COc1ccc(C(=O)N2CCc3ccccc3C2)cc1`, the inhibition is reported as 15% (inactive). With `NS(=O)(=O)c1ccc(CNC2CC(=O)N(CCc3ccccc3)C2=O)cc1` (stereo unspecified) the inhibition was 9% (inactive). With `Cc1ccc(-n2nc3ccc(NC(=O)c4ccc([N+](=O)[O-])c(C)c4)cc3n2)cc1Cl` the inhibition was 44% (inactive). With `CC(=O)c1ccc(NS(=O)(=O)c2cccc(S(=O)(=O)c3ccc(Cl)c(Cl)c3)c2)cc1` the inhibition was 10% (inactive).

Reference: PubChem BioAssay AID372 (MTDP, 2006)
